Reference: PubChem BioAssay (NCI)
About 83,000 compounds went through this panel and 20% of them were active in at least one assay; those are over-represented in the sample as a whole.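 48-hour exposure, single concentration, 96-well plates; percent growth endpoint where 0 means no net growth. Active: below 10.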 Calls of active or inactive are those of the source.

What was measured:
Test in all cases: NCI-60 one-dose screen, 48 h (100 = growth as untreated, 0 = no growth, -100 = all killed)
Conditions in all cases: 10 µM unless noted
NCI-H23 lung = tested on: NCI-H23 lung
NCI-H226 lung = tested on: NCI-H226 lung
NCI-H322M lung = tested on: NCI-H322M lung
HOP-62 NSCLC = tested on: HOP-62 NSCLC
NCI-H460 lung = tested on: NCI-H460 lung
HOP-92 NSCLC = tested on: HOP-92 NSCLC
NCI-H522 lung = tested on: NCI-H522 lung
A549/ATCC NSCLC = tested on: A549/ATCC NSCLC
786-0 renal = tested on: 786-0 renal
COLO 205 colon = tested on: COLO 205 colon
K-562 leukemia = tested on: K-562 leukemia
MALME-3M melanoma = tested on: MALME-3M melanoma
MDA-MB-231 breast = tested on: MDA-MB-231 breast
RXF 393 renal = tested on: RXF 393 renal
SF-268 CNS = tested on: SF-268 CNS
SF-295 CNS = tested on: SF-295 CNS
SF-539 CNS = tested on: SF-539 CNS
UACC-257 melanoma = tested on: UACC-257 melanoma
M14 melanoma = tested on: M14 melanoma
DU-145 prostate = tested on: DU-145 prostate

Measured: growth

CSCCC1NC(=O)C(C(C)=Nc2ccccc2)=C1O (stereo not drawn)
inactive: NCI-H23 lung 105% | NCI-H226 lung 112% | NCI-H322M lung 102% | HOP-62 NSCLC 107% | NCI-H460 lung 114% | HOP-92 NSCLC 108% | NCI-H522 lung 116% | A549/ATCC NSCLC 101% | 786-0 renal 98.9% | COLO 205 colon 105% | K-562 leukemia 124% | MALME-3M melanoma 112% | MDA-MB-231 breast 109% | RXF 393 renal 109% | SF-268 CNS 111% | SF-295 CNS 97.7% | SF-539 CNS 119% | UACC-257 melanoma 113% | M14 melanoma 103%

CCN(CC)c1ccc(C(=N)c2ccc(N(C)C)cc2)cc1
active: NCI-H23 lung -23.3% | HOP-62 NSCLC 7.49% | NCI-H460 lung 0.221% | HOP-92 NSCLC -21% | NCI-H522 lung -13.5% | 786-0 renal 7.03% | COLO 205 colon -54.5% | K-562 leukemia 4.01% | SF-295 CNS -13.1% | SF-539 CNS -37.4% | UACC-257 melanoma -3.29%
inactive: NCI-H226 lung 16.4% | NCI-H322M lung 60.6% | A549/ATCC NSCLC 28.6% | MALME-3M melanoma 31.9% | MDA-MB-231 breast 17.8% | RXF 393 renal 12.8%

O=C1OC(c2ccc(-c3ccccc3)cc2)=C/C1=C/c1c(Cl)cccc1Cl
active: UACC-257 melanoma -33.6%
inactive: NCI-H23 lung 94.7% | NCI-H226 lung 84.1% | NCI-H322M lung 85.7% | HOP-62 NSCLC 76% | NCI-H460 lung 99.4% | HOP-92 NSCLC 59% | NCI-H522 lung 89.3% | A549/ATCC NSCLC 11% | COLO 205 colon 103% | DU-145 prostate 96.3% | K-562 leukemia 89.5% | MALME-3M melanoma 64% | MDA-MB-231 breast 95.9% | SF-268 CNS 96.7% | SF-539 CNS 102% | M14 melanoma 105%

O=C(CSc1ccc(Cl)cc1)Nc1ccc(-c2nc3ccccc3s2)c(Cl)c1
active: HOP-92 NSCLC 6.61%
inactive: NCI-H23 lung 20.9% | NCI-H226 lung 77.4% | NCI-H322M lung 87.7% | HOP-62 NSCLC 75.3% | NCI-H460 lung 41.5% | NCI-H522 lung 28.2% | A549/ATCC NSCLC 48.8% | 786-0 renal 48.9% | COLO 205 colon 76.2% | K-562 leukemia 34.3% | MALME-3M melanoma 108% | MDA-MB-231 breast 93.8% | RXF 393 renal 78.7% | SF-295 CNS 22.3% | SF-539 CNS 93.1% | UACC-257 melanoma 84.5% | M14 melanoma 75.4%

COc1cc(Nc2ccnc3ccc(Br)cc23)cc(OC)c1OC
active: NCI-H460 lung 7.02% | NCI-H522 lung -17.8% | RXF 393 renal 2.9%
inactive: NCI-H23 lung 53.8% | NCI-H226 lung 78.8% | NCI-H322M lung 63.5% | HOP-62 NSCLC 23.2% | HOP-92 NSCLC 49% | A549/ATCC NSCLC 37.5% | COLO 205 colon 39% | DU-145 prostate 59.1% | K-562 leukemia 10.2% | MALME-3M melanoma 46.7% | MDA-MB-231 breast 38% | SF-268 CNS 47.6% | SF-295 CNS 25.6% | SF-539 CNS 12.7% | UACC-257 melanoma 38.2% | M14 melanoma 14.3%

O=C(Nc1cccc(Cl)c1)Nc1cc(C(F)(F)F)ccc1Cl
inactive: NCI-H226 lung 20.8% | NCI-H322M lung 30.8% | HOP-62 NSCLC 41.3% | A549/ATCC NSCLC 11.3% | K-562 leukemia 16.4% | MDA-MB-231 breast 25.5% | RXF 393 renal 40.7% | SF-268 CNS 41.8% | SF-539 CNS 43.5% | UACC-257 melanoma 19.6% | M14 melanoma 18.2%
active: NCI-H23 lung -12.3% | NCI-H460 lung -34.6% | HOP-92 NSCLC -20.3% | NCI-H522 lung -26.9% | 786-0 renal 8.47% | COLO 205 colon -28.2% | MALME-3M melanoma 5.85% | SF-295 CNS -1.4%

CCCCCCCCCCCCCCCCCC1=NC(C)(C)CN1C(C)(C)CO
inactive: NCI-H226 lung 22.9% | NCI-H322M lung 16.3% | SF-295 CNS 54.3%
active: NCI-H23 lung -14.5% | HOP-62 NSCLC -100% | NCI-H460 lung -100% | HOP-92 NSCLC -6.66% | NCI-H522 lung -84.8% | A549/ATCC NSCLC -93.8% | 786-0 renal -37.5% | COLO 205 colon -99.8% | K-562 leukemia -56.6% | MALME-3M melanoma -58.1% | MDA-MB-231 breast -71.6% | RXF 393 renal -68.7% | SF-268 CNS -84.6% | SF-539 CNS -45% | UACC-257 melanoma -41% | M14 melanoma -100%

COCCn1c(Nc2ccc(C(=O)NO)cc2)nc2ccccc21
inactive: NCI-H23 lung 72.8% | NCI-H226 lung 89.6% | NCI-H322M lung 76.5% | HOP-62 NSCLC 74.8% | NCI-H460 lung 56.7% | HOP-92 NSCLC 27.7% | NCI-H522 lung 30.9% | A549/ATCC NSCLC 69.2% | 786-0 renal 84.4% | COLO 205 colon 50.7% | K-562 leukemia 34.6% | MALME-3M melanoma 30.6% | MDA-MB-231 breast 81.5% | RXF 393 renal 39.1% | SF-268 CNS 82.3% | SF-295 CNS 61.9% | SF-539 CNS 62% | UACC-257 melanoma 27.8% | M14 melanoma 51.6%

O=C1C=CC(=O)N1c1cccc(N2C(=O)C=CC2=O)c1
active: NCI-H522 lung -73.1% | COLO 205 colon -48.1% | MALME-3M melanoma -36.4% | RXF 393 renal -2.87%
inactive: NCI-H23 lung 98.7% | NCI-H226 lung 111% | NCI-H322M lung 116% | HOP-62 NSCLC 114% | NCI-H460 lung 119% | HOP-92 NSCLC 94.9% | A549/ATCC NSCLC 101% | 786-0 renal 108% | K-562 leukemia 104% | MDA-MB-231 breast 107% | SF-268 CNS 108% | SF-295 CNS 102% | SF-539 CNS 104% | UACC-257 melanoma 96.8% | M14 melanoma 98.8%

O=c1c2sc3ccccc3c2nnn1-c1ccc(F)c(Cl)c1
inactive: NCI-H23 lung 73% | NCI-H226 lung 34.3% | NCI-H322M lung 49.4% | NCI-H460 lung 10.4% | NCI-H522 lung 64.5% | A549/ATCC NSCLC 30.3% | 786-0 renal 31.9% | COLO 205 colon 41.9% | K-562 leukemia 49.7% | MALME-3M melanoma 58% | MDA-MB-231 breast 27.5% | RXF 393 renal 47.3% | SF-539 CNS 65.4% | UACC-257 melanoma 64.1% | M14 melanoma 74.7%
active: HOP-62 NSCLC -15% | HOP-92 NSCLC -1.07% | SF-295 CNS 4.36%

COc1cc(-c2nc(-c3nc4cc(C(=O)c5ccccc5)ccc4[nH]3)cc3c2[nH]c2ccccc23)cc(OC)c1OC
inactive: NCI-H23 lung 104% | NCI-H226 lung 91.1% | NCI-H322M lung 99.4% | HOP-62 NSCLC 97.7% | NCI-H460 lung 95.6% | HOP-92 NSCLC 82.5% | NCI-H522 lung 90.6% | A549/ATCC NSCLC 75.9% | 786-0 renal 97.3% | COLO 205 colon 97.7% | K-562 leukemia 80.3% | MALME-3M melanoma 102% | MDA-MB-231 breast 86.4% | RXF 393 renal 93.8% | SF-268 CNS 99.5% | SF-295 CNS 77.1% | SF-539 CNS 80.6% | UACC-257 melanoma 109% | M14 melanoma 85.8%

COc1cc(C2=NOC(c3cc(OC)c(OC)c(OC)c3)C2)ccc1OCCCCOc1cc2c(cc1OC)C(=O)N1CCC[C@H]1C=N2 (stereo partly drawn)
inactive: MDA-MB-231 breast 12.3% | SF-295 CNS 13.4% | UACC-257 melanoma 13.7%
active: NCI-H23 lung -15.9% | NCI-H226 lung 9.32% | NCI-H322M lung -6.38% | HOP-62 NSCLC 9.48% | NCI-H460 lung -29.6% | HOP-92 NSCLC -29.3% | NCI-H522 lung -41.7% | A549/ATCC NSCLC 6.75% | 786-0 renal -4.62% | COLO 205 colon -78% | K-562 leukemia 7.5% | MALME-3M melanoma -72.2% | RXF 393 renal -79% | SF-268 CNS -29.5% | SF-539 CNS -89.6% | M14 melanoma -43.7%

CCN(CC)c1ccc2nc3c4ccccc4c(=O)cc-3n(-c3ccccc3)c2c1
active: NCI-H23 lung -3.45% | NCI-H226 lung 5.4% | NCI-H322M lung -23.5% | HOP-62 NSCLC 9.84% | NCI-H460 lung -41.5% | HOP-92 NSCLC -7.83% | NCI-H522 lung -8.95% | 786-0 renal 4.36% | COLO 205 colon -55.1% | K-562 leukemia 6.09% | MALME-3M melanoma -32.3% | MDA-MB-231 breast -24.1% | RXF 393 renal 6.05% | SF-295 CNS -36.7% | SF-539 CNS -30% | UACC-257 melanoma -15.8% | M14 melanoma -56.8%
inactive: A549/ATCC NSCLC 11.6% | SF-268 CNS 15.5%

c1ccc(C2=Nc3ccccc3SC2)cc1
inactive: NCI-H23 lung 93.5% | NCI-H226 lung 108% | NCI-H322M lung 98.2% | HOP-62 NSCLC 113% | NCI-H460 lung 99.3% | HOP-92 NSCLC 62.1% | NCI-H522 lung 99.6% | A549/ATCC NSCLC 96.5% | 786-0 renal 117% | COLO 205 colon 114% | K-562 leukemia 124% | MALME-3M melanoma 99.3% | MDA-MB-231 breast 101% | RXF 393 renal 129% | SF-295 CNS 97.2% | SF-539 CNS 103% | UACC-257 melanoma 105% | M14 melanoma 103%

Oc1ccc(-c2cnc(-c3ccccc3)[nH]2)c(O)c1
inactive: NCI-H23 lung 108% | NCI-H226 lung 86.2% | NCI-H322M lung 94.9% | NCI-H460 lung 110% | HOP-92 NSCLC 58.7% | NCI-H522 lung 99.8% | A549/ATCC NSCLC 24.8% | COLO 205 colon 117% | DU-145 prostate 157% | K-562 leukemia 94.7% | MALME-3M melanoma 76.5% | MDA-MB-231 breast 92.1% | SF-268 CNS 100% | SF-539 CNS 107%
active: HOP-62 NSCLC -12.1% | UACC-257 melanoma -22.6%

O=C(Nc1ccc2ncnc(Nc3ccc(F)c(Cl)c3)c2c1)c1cccs1
inactive: NCI-H23 lung 81.6% | NCI-H226 lung 58.1% | NCI-H322M lung 19.3% | HOP-62 NSCLC 72.7% | NCI-H460 lung 39.6% | HOP-92 NSCLC 38% | NCI-H522 lung 31.4% | A549/ATCC NSCLC 43.3% | 786-0 renal 14.8% | COLO 205 colon 106% | K-562 leukemia 49.9% | MALME-3M melanoma 66.4% | MDA-MB-231 breast 43.4% | SF-295 CNS 46.4% | SF-539 CNS 63.5% | UACC-257 melanoma 101% | M14 melanoma 65%
active: RXF 393 renal -3.16%
